Assay results from PubChem BioAssay (NCI).
About 83,000 compounds went through this panel and 20% of them were active in at least one assay; those are over-represented in the sample as a whole.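 Compound tested at a single concentration for 48 hours in 96-well plates; a percent growth value below 10 was scored as active.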 The source made the active and inactive calls.

What follows are molecules tested on HL-60(TB) leukemia (assay: NCI-60 one-dose screen, 48 h (100 = growth as untreated, 0 = no growth, -100 = all killed)). Conditions: 10 µM unless noted.

Structure (SMILES)	growth
OC(c1ccccc1)c1nnc(SCc2ccccc2)n1Cc1ccccc1 (stereo not given)	112% (inactive)
COc1ccc(-c2cnc(-c3ccc(Cl)cc3)[nH]2)cc1OC	91.2% (inactive)
Cc1ccc(S(=O)(=O)NCCNc2cc(-c3cn(C(C)(C)C)nc3-c3cccc(O)c3)ccn2)cc1	65.8% (inactive)
CCSc1nnc(NC(=O)Cc2ccc(Cl)cc2)s1	96.8% (inactive)
O=C1/C(=C/c2ccc(Cl)cc2Cl)CN(S(=O)(=O)c2ccccc2)C/C1=C\c1ccc(Cl)cc1Cl	11% (inactive)
CCCOc1ccc2nc(NC(=O)OC)[nH]c2c1	3.05% (active)
COc1ccc(CCN2CCCN3C2=Nc2ccccc2S3(=O)=O)cc1	3.21% (active)
COc1ccc(/C=C2\Cc3c(Br)cccc3C2=O)c(OC)c1	89.2% (inactive)
CC1CN(CCCOC(=O)Nc2ccc(Cl)cc2)CCN1C(C)(C)C (stereo not given)	96.1% (inactive)
CC1=CC[C@@H]2CC[C@]3(C)[C@H](CC[C@@H]4[C@@]5(C)CCCNC(C)(C)[C@@H]5CC[C@]43C)[C@H]2[C@@H]1C	21.7% (inactive)
COc1cccc(NC(=O)Nc2ccc(Oc3ncnc4[nH]c(C)c(C)c34)cc2)c1	88.4% (inactive)
CCNC(=O)Oc1ccc(/C(=C(\C)c2ccc(Cl)cc2)c2ccc(OCCN(CC)CC)cc2)cc1	23.9% (inactive)
FC(F)(F)c1cccc(-n2nnc3cnc(Nc4ccc(N5CCCCC5)cc4)nc32)c1	103% (inactive)
Cc1cccc(C(=O)O)n1	78.1% (inactive)
Clc1cc2c(nn1)Nc1ccccc1S2	102% (inactive)
CC(C)C[C@H](C(=O)O)N(C)C(=O)[C@@H]1CCCN1C(=O)[C@H](C)OC(=O)[C@H](CCC(N)=O)NC(=O)[C@@H]1CCC(=O)N1	85.8% (inactive)
O=C1/C(=C\c2ccc(Br)cc2)CN(C(=O)c2ccccc2F)C/C1=C\c1ccc(Br)cc1	33.6% (inactive)
Fc1ccc([I+]c2ccc(F)cc2)cc1	54.5% (inactive)
CCOC(=O)/C=C1\SC(=Nc2ccc(C#N)cc2)N(CCN2C(=O)/C(=C/C(=O)OCC)SC2=Nc2ccc(C#N)cc2)C1=O	55.5% (inactive)
Nc1ccc2cc3ccc(N)cc3nc2c1	110% (inactive)

Structure (SMILES)	growth
CC(C)N1C(=O)S/C(=C2/SC(=O)N(C(C)C)C2=O)C1=O	98.4% (inactive)
CC1=C(O)C(=O)C(c2c(C)cc(C)c(Br)c2C)=C(O)C1=O	53.4% (inactive)
C=CCn1c(SCC(=O)Nc2ccc(/C(C)=N/O)cc2)nnc1-c1cc(-c2ccc(S(N)(=O)=O)cc2)nc2ccccc12	7.74% (active)
Clc1ccc(I)c2ccccc12	98.1% (inactive)
CCOC(=O)C(=Cc1cccc(C#N)c1)C(=O)OCC	27.9% (inactive)
O=C(O)CCCCSCCCCC(=O)O	97.8% (inactive)
COc1ccccc1-n1c(SCc2cc(OC)c(OC)c(OC)c2)nc2ccc(Cl)cc2c1=O	-19.6% (active)
CN(C)c1ccc(N=Nc2ccc(Br)cn2)c(O)c1	-41.4% (active)
COc1cc2oc(-c3cccc(C(=O)Nc4ccc(C#N)cc4)c3)cc(=O)c2c(O)c1OC	136% (inactive)
CNCCCNc1nc2ccccc2c2c(=O)c3cc(F)ccc3sc12	-5.1% (active)
Nc1ncnc2c1ccn2-c1cccc(NC(=O)c2ccc(N3CCOCC3)c(C(F)(F)F)c2)c1	54.1% (inactive)
O=C(/C=C\c1ccc(NCc2ccc(C(=O)O)cc2)cc1)CCl	97.7% (inactive)
COc1cc2c(cc1-c1c(C)noc1C)ncc1nc(C3CCC(F)(F)CC3)n([C@H](C)COC(F)F)c12	23.5% (inactive)
Cc1cc(C)n(Nc2nc3ccccc3[nH]c2=O)c(=O)c1C#N	102% (inactive)
COC(=O)CCC1=C(CC(=O)OC)C(C)=N/C1=C\c1[nH]c(-c2ccc[nH]2)cc1OC	44.2% (inactive)
C/C(=C(/c1ccc(Cl)cc1)c1ccc(OCCN2CCCCC2)cc1)c1ccccc1	61.8% (inactive)
O=C(CSc1nnc(-c2ccc(Cl)cc2)o1)Nc1ccc(C(=O)/C=C/c2ccc(Cl)cc2)cc1	84.4% (inactive)
Clc1cc(Cl)c(Cl)c(-c2nnc(SCc3ccncc3Br)o2)c1	88.8% (inactive)
COc1ccccc1CNCCCN1C(=O)c2ccc3c4c(ccc(c24)C1=O)C(=O)N(CCCNCCCN)C3=O	-42.3% (active)
COc1cc(OC)cc(C(=O)Nc2cnc(Nc3ccc(N4CCOCC4)nc3)nc2Oc2ccc(C(F)(F)F)cc2)c1	94.7% (inactive)
